# High-throughput results deposited in PubChem by National Center for Advancing Translational Sciences (NCATS).
# DRD3 antagonist: qHTS of D3 Dopamine Receptor Antagonist: qHTS; D(3) dopamine receptor (Homo sapiens), P35462; D3R cells, DiscoveRx beta-arrestin luminescence, antagonist mode; active compounds read low; max response, negative = inhibition, %; 2.5% of 360,000 active; AID 652054, 2013; in the data active means max response below about -50%; inconclusive means no clear call, values can overlap the other calls; further: on the % scale 0 is the no-effect control and ±100 the full control effect
#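 Cells plated overnight at 1500 cells/well, then exposed to library compounds with dopamine controls for 90 minutes at 37 degrees C. DiscoveRx reagent added for 30–60 minutes at room temperature; luminescence read, quantitative HTS format.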
# ClpP mod: qHTS Assay for Activators of ClpP; ATP-dependent Clp protease proteolytic subunit (Bacillus subtilis (strain 168)), P80244; purified B. subtilis ClpP, FRET peptide cleavage, 20 min; Potency, µM (titrated, usually from 57.5 µM), for inactives: at the highest dose activity change, negative = active; 1.9% of 340,000 active; active means well fitted falling curve with a large enough effect; inconclusive means small, poorly fitted or top-dose-only effect; inactive means no such curve, though single readings can be large or run the other way; further: potency means the concentration at half of the fitted maximal effect; the source files actives as falling curves though it sought activators and does not explain the sign; nearly all actives have a fitted effect of over 65% in size
#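 ClpP 10 microg/mL final, pH 8 Tris/KCl buffer with BSA, glycerol, Tween-20; compound pinned in; FRET-FV substrate; RT 20 min; Ex320/Em430; ΔFRET vs ADEP 5.8 microM, DMSO, no enzyme.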
# TDP1 cell noCPT: qHTS for Inhibitors of human tyrosyl-DNA phosphodiesterase 1 (TDP1): qHTS in cells in absence of CPT. DT40 Tdp1-/- hTDP1 cells, no CPT, ATP luminescence, 48 h. Potency, µM (top dose mostly 46.2 µM), for the others: top-dose activity change, negative = growth inhibition, usual class: inhibitors. 15% of 420,000 active. AID 686978, 2013; further: potency means the concentration at half of the fitted maximal effect; on the % scale 0 is the no-effect control and ±100 the full control effect; nearly all actives have a fitted effect of over 55% in size
#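 Compound effects on proliferation are scored in DT40 Tdp1-/-;hTDP1 cells in the absence of CPT. ATP levels (CellTiter-Glo luminescence) are recorded after a ≥48 hr, 37 °C incubation.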
# DRD3 agonist: qHTS of D3 Dopamine Receptor Agonist: qHTS | D3R DiscoveRx beta-arrestin cells, luminescence, 90 min | 0.58% of 410,000 active | AID 652048, 2013 | max activation, %; in the data active means max activation above about 30%; further: 0% is about no effect
#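 Agonist-mode cell screen: cells plated at 1500/well and incubated overnight at 37 °C, then exposed to library compounds for 90 min at 37 °C. Detection reagent was added for 30–60 min at room temperature, and luminescence was read.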
# TDP1 cell CPT: qHTS for Inhibitors of human tyrosyl-DNA phosphodiesterase 1 (TDP1): qHTS in cells in presence of CPT; chicken DT40 Tdp1-/-;hTDP1 cells + 20 nM CPT, ATP luminescence, 48 h; Potency, µM (doses to about 46.2 µM), for the others: at the top dose activity change, negative = growth inhibition, usual class: inhibitors; 12% of 420,000 active; AID 686979, 2013; further: potency means the concentration at half of the fitted maximal effect; on the % scale 0 is the no-effect control and ±100 the full control effect; nearly all actives have a fitted effect of over 55% in size
#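 Chicken DT40 Tdp1-/- cells complemented with human TDP1, 400 cells/well, exposed to compounds plus 20 nM camptothecin for at least 48 h at 37 C; viability read as ATP content by CellTiter-Glo luminescence.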
# IL-1B inflam inh: qHTS for Inhibitors of Inflammasome Signaling: IL-1-beta AlphaLISA Primary Screen. THP-1 LPS/ATP IL-1B secretion, AlphaLISA, 16 h; active compounds read low. activity change, % at 57.5 µM. 4.7% of 360,000 active; in the data active means activity change below about -50%; inconclusive means mostly about -30% to -49%; further: on the % scale 0 is the no-effect control and ±100 the full control effect
#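 THP-1 cells pretreated 1 hr with compounds (up to 57.5 uM final), then stimulated with LPS (250 ng/mL final) plus ATP (1.25 mM final); secreted IL-1B measured by AlphaLISA after 16 hr, decreased signal indicating inhibition.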
# * hit, by the source's call; ? = inconclusive; . = no result given; [ ] = remark or other dose. Only some compounds are listed: those with a hit (about 21% of all), similar ones and a draw of the others. Unless noted, the call rests on the fitted dose curve; in most records, active means well fitted inhibition curve with a large enough effect; inconclusive means small, poorly fitted or top-dose-only effect; inactive means flat fitted curve, though single readings scatter.
SMILES,DRD3 antagonist,ClpP mod,TDP1 cell noCPT,DRD3 agonist,TDP1 cell CPT,IL-1B inflam inh
O=C(NCCC1=CCCCC1)Nc1ccc2nsnc2c1,-12,.,10µM*,-14,?,-94*
Cc1cccc(N2CCN(C(=O)c3sc4nc5n(c(=O)c4c3C)CCC5)CC2C)c1 (stereo unspecified),.,1%,13µM*,-4,16µM*,.
O=c1c2ccccc2nc2c3ccccc3c3nncn3n12,9,-25%,5.2µM*,1,7.3µM*,-8
CCC(C(=O)NCc1ccco1)n1nc(C)c2c(C)n(-c3ccccc3)nc2c1=O (stereo unspecified),-9,-2%,-10%,-1,-15%,13
CC(C)N(Cc1nc(-c2ccc(Cl)cc2)no1)C(=O)c1ccc(C(C)(C)C)cc1,.,-2%,?,-7,-27%,.
CSc1ccc(/C=N/n2c(C3CCCCC3)n[nH]c2=S)cc1,0,.,?,-12,?,-62*
COc1ccc(O)c(C(=O)c2cc(C#N)c(=O)n(Cc3ccccc3)c2)c1,14,.,?,18,?,-3
Cc1ccc(-n2cc(-c3ccccc3)c3c(NC4CCCC4)ncnc32)cc1,.,?,23µM*,7,?,.
COc1cccc(NC(=O)C2CCN(S(=O)(=O)c3ccc4c(c3)NC(=O)CO4)CC2)c1,6,1%,?,4,23µM*,-14
COc1ccc(C(=O)Nc2ccc3c(c2)N(C2CCCC2)C(=O)c2ccccc2S3)cc1OC,.,?,5.2µM*,-9,10µM*,.
COC(=O)C1=C(CS(=O)(=O)c2ccccc2)NC(=O)NC1c1ccc(OC)c(OC)c1 (stereo unspecified),2,-5%,?,3,?,8
Nc1[nH]c(C(=O)c2ccccc2)c(-c2ccccc2Br)c1C(=O)c1ccccc1,-9,16%,?,3,?,21
CCN1CCC[C@H]1CNC(=O)c1c(O)c(Cl)cc(Cl)c1OC,-117*,-10%,-14%,-94,0%,2
COc1ccc(CNC(=O)COC(=O)c2c(NC(C)=O)sc(C)c2C)cc1,5,-4%,-20%,-11,?,0
Cc1ccc(OCCN(C)C(=O)C2CCC(=O)N(CCCN3CCCC3=O)C2)cc1 (stereo unspecified),5,.,-16%,18,3%,23
Cc1cc(C)c(Cn2c(C)c(CNCc3ccccc3C)c(C(=O)O)c2C)c(C)c1,.,0%,?,-15,?,.
COCCN(C(=O)COC(=O)c1cccs1)c1c(N)n(Cc2ccccc2)c(=O)[nH]c1=O,6,-1%,15%,1,-19%,0
CN1CCN(CCCCOc2ccccc2C=O)CC1,?,.,?,-3,?,-85*
O=C(Nc1ccccc1)c1ccc(CSc2ccccn2)cc1,5,0%,?,1,?,-12
CC(NC(=O)C1CCCC1)c1ccc(Br)cc1 (stereo unspecified),-17,-2%,4%,20,-8%,16
CCC(C(=O)N1CCC(C(N)=O)CC1)n1nc(C)n2c(cc3occc32)c1=O (stereo unspecified),14,-12%,5%,5,-13%,10
Nc1nc(-c2ccccc2)c(N=Nc2ccc(Cl)cc2)s1,-10,-2%,-11%,-4,1%,-7
CC(C)C(N)C(=O)O (stereo unspecified),.,.,-5%,.,-1%,.
N#CC1=C(N)C(C#N)(C#N)[C@H](c2c(F)cccc2F)[C@H]2CC3(CC=C12)OCCO3,-24,-11%,16µM*,-3,?,40
c1ccc(CN2CCN(Cc3c[nH]c4ccccc34)CC2)cc1,-60*,0%,10µM*,-46,2.1µM*,-16
SMILES,DRD3 antagonist,ClpP mod,TDP1 cell noCPT,DRD3 agonist,TDP1 cell CPT,IL-1B inflam inh
COc1ccc(/C=N/n2c(=S)n(C)c3ccccc32)cc1OC,47,0%,-23%,63*,?,-18
CCN1C(=O)C(CC(=O)Nc2c(C)cccc2C)Nc2cc(S(=O)(=O)N(C)C)ccc21 (stereo unspecified),5,28µM*,-20%,1,9%,4
COc1ccc(/C=N/Nc2cc(C)nc(-n3nc(C)cc3C)n2)cc1,-2,-4%,4.6µM*,-3,4.6µM*,-99*
O=C(c1ccc(Cl)cc1)N1CCC(=O)N(C(CO)Cc2ccccc2)CC1 (stereo unspecified),-18,-2%,8%,6,5%,60
COc1ccc(Cl)cc1NC(=O)c1cnc(SC)nc1-c1ccccc1,.,?,?,-6,?,.
COc1ccc(C)cc1NC(=O)CN(c1cc(C(F)(F)F)ccc1Cl)S(C)(=O)=O,.,-1%,16µM*,-7,?,.
COc1cccc(C(=O)NCc2nc(-c3ccccc3)no2)c1OC,.,-14%,?,-21,-29%,.
Cc1cccc(N2CCN(C(=O)c3ccc4c(c3)N(Cc3cccc(Cl)c3)C(=O)c3ccccc3S4(=O)=O)CC2)c1C,.,2%,-6%,3,-7%,.
CCOc1ccc(Sc2cc(C(=O)NCc3ccccc3Cl)c3ccccc3n2)cc1,.,-14%,13µM*,0,?,.
COc1cc(/C=N/NC(N)=S)cc(Br)c1OCc1ccccc1F,-51*,?,6.5µM*,-7,6.5µM*,32
CN(C)c1ccc(C(C(=O)NCc2ccccc2)N(Cc2ccco2)C(=O)c2snc(C(N)=O)c2N)cc1 (stereo unspecified),57,-2%,8.2µM*,4,15µM*,-72*
CCOC(Cn1c(SCc2cc(C(C)=O)ccc2OC)nc2ccccc2c1=O)OCC,-1,-3%,-4%,0,1%,17
O=S(=O)(Nc1cccc2ncccc12)c1cccc(C(F)(F)F)c1,-15,-2%,9.2µM*,-4,?,47
COC(=O)N[C@@H]1C[C@H]2[C@@H]3CC[C@H]4C[C@@H](OC)CC[C@]4(C)[C@H]3CC[C@@]12C,18,-2%,15µM*,13,13µM*,41
